Measurements: ChEMBL document CHEMBL1157539, “Thousands of chemical starting points for antimalarial lead identification” (Nature, 2010)
Where “and” joins values, the source holds several entries; their conditions need not be identical. Equal values may be shown once.

System: Plasmodium falciparum
Assay: GSK_TCMDC: Inhibition of Plasmodium falciparum Dd2 in whole red blood cells, using parasite LDH activity as an index of growth. Test compounds present at 2uM
Format: functional

SMILES | Inhibition
CC[C@H]1CN2CC[C@@H]1C[C@H]2[C@H](O)c1cc(-c2ccccc2)nc2ccc(O)cc12.Cl | 99%
COC(=O)c1ccc(CC(C)NCC(O)c2cccc(Br)c2)cc1 (stereo not drawn) | 88%
CC[C@H]1CN2CCc3cc(OC)c(OC)cc3[C@@H]2C[C@@H]1C[C@H]1NCCc2c1cc(OC)c(O)c2Cl | 100%
CC[C@H]1CN2CC[C@H]1C[C@H]2[C@H](O)c1cc(-c2ccc(OC(F)(F)F)cc2)nc2ccc(OC)cc12.Cl | 99%
CC[C@H]1CN2CC[C@@H]1C[C@H]2[C@H](O)c1cc(N2CCC(O)(c3ccccc3)CC2)nc2ccc(OC)cc12 | 98%
CCN1CCC2(c3cccc(OC)c3)Cc3nc4ccccc4c(-c4ccccc4)c3CC2C1 (stereo not drawn) | 98%
CC(=O)C1(c2ccccc2)CCN(CCC2(c3ccc(Cl)c(Cl)c3)CN(C(=O)C3CCCC3)CCO2)CC1 (stereo not drawn) | 70%
CC(C)CN1CCC(N(C)c2cc(NC(=O)c3cccc(F)c3)ccn2)CC1.O=C(O)C(F)(F)F | 10%
O=C(NC1CCC(CN2CCC(c3c[nH]c4ccccc34)CC2)CC1)c1cc(-c2ccccc2Cl)oc1C(F)(F)F (stereo not drawn) | 7%
COC(=O)/C=C/c1ccc(CC(C)NCC(O)c2cccc(C(F)(F)F)c2)cc1.Cl (stereo not drawn) | 93%
CC1(C)CCCN(C(=O)Cc2ccc3c(c2)CCCC3)C1CN1CC=CC1.Cl (stereo not drawn) | 1%
CC(=O)C1(c2ccccc2)CCN(CCC2(c3ccc(Cl)c(Cl)c3)CN(C(=O)c3cccc(Cl)c3)CCO2)CC1 (stereo not drawn) | 61%
CN(c1cc(NC(=O)c2ccc(F)cc2)ccn1)C1CCN(Cc2cccc(C#N)c2)CC1.O=C(O)C(F)(F)F | 83%
COc1ccc(C(=O)C2CC2CN2CC=C(c3c[nH]c4ccccc34)CC2)cc1 (stereo not drawn) | 89%
COc1ccc(OC)c(C(O)CNC(C)C)c1.Cl (stereo not drawn) | 0%
N#Cc1ccc(N(CC(=O)NCCc2ccccc2)CC2CC2)c2ccccc12.O=C(O)C(F)(F)F | 48%
O=C(/C=C/c1ccc(Cl)c(Cl)c1)NC1CCC(CN2CCC(c3c[nH]c4cc(O)ccc34)CC2)CC1 (stereo not drawn) | 98%
Cc1[nH]c2ccc(NS(C)(=O)=O)cc2c1C1CCN(CC2CCN(C(=O)/C=C/c3ccc(Cl)c(Cl)c3)CC2)CC1 | 83%
CCCCNC(c1ccc(Cl)cc1)C(O)c1ccc(Cl)cc1.Cl (stereo not drawn) | 98%

SMILES | Inhibition
O=C(/C=C/c1ccc(Cl)c(Cl)c1)NC1CCC(N2CCC(c3c[nH]c4ccccc34)CC2)CC1 (stereo not drawn) | 69%
COC(=O)c1ccc(CC(C)NCC(O)c2cccc(C(F)(F)F)c2)cc1F.Cl (stereo not drawn) | 47%
COc1ccc2[nH]cc(C3=CCN(Cc4ccccc4)CC3)c2c1 | 84%
CCCCCCCn1c(=O)c(C(=O)Nc2c(C)cccc2C)c(O)c2ccccc21 | 42%
Cl.N#Cc1c(F)cc(N2CCC(NCC[C@H](N)Cc3ccc(F)c(F)c3)CC2)cc1F | 26%
CC[C@H]1CN2CC[C@@H]1C[C@H]2[C@H](O)c1cc(N2CCCC(C)(C)C2)nc2ccc(OC)cc12 | 72%
CN(C)c1cccc(NC(=O)NC2N=C(c3ccccc3)c3ccccc3N(CC(=O)N(C)c3ccccc3)C2=O)c1 (stereo not drawn) | 80%
O=C(/C=C/c1ccc(Cl)c(Cl)c1)N1CCC(CN2CCC(c3c(-c4ccccc4)[nH]c4ccccc34)CC2)CC1 | 99%
O=C(/C=C/c1cc(F)c(F)cc1F)N1CCC(CN2CCC(c3c[nH]c4ccccc34)CC2)CC1 | 3%
O=C(C=Cc1ccccc1Br)NC1CCC(CN2CCC(c3c[nH]c4ccccc34)CC2)CC1 (stereo not drawn) | 57% and 32%
Cl.O=C(/C=C/c1ccc(Cl)c(Cl)c1)NC1C2CCC1CC(CN1CCC(c3c[nH]c4ccccc34)CC1)C2 (stereo not drawn) | 100%
CN(c1cc(NC(=O)c2cccs2)ccn1)C1CCN(Cc2ccccc2)CC1.O=C(O)C(F)(F)F | 87%
NC(=O)c1ccc2[nH]cc(C3CCN(CC4CCC(NC(=O)/C=C/c5ccc(Cl)c(Cl)c5)CC4)CC3)c2c1 (stereo not drawn) | 26% and 32%
O=C(O)c1ccc2nc(-c3ccc(-c4ccccc4)cc3)n(C3CCN(Cc4ccc(-c5ncc[nH]5)cc4)CC3)c2c1 | 99%
O=C(/C=C/c1cccc2ccccc12)NC1CCC(CN2CCC(c3c[nH]c4ccccc34)CC2)CC1 (stereo not drawn) | 72% and 66%
c1ccc(C(OCCC2CCN(Cc3cccnc3)CC2)c2ccccc2)cc1 | 98%
Br.COC(=O)C(C)(C)c1ccc(CC(C)NCC(O)c2cccc(C(F)(F)F)c2)cc1 (stereo not drawn) | 98%
COc1ccc(-c2ccccc2)cc1NC(=S)NC1CCC(CN2CCC(c3c[nH]c4ccccc34)CC2)CC1 (stereo not drawn) | 98% and 95%
Cl.NCC(=O)c1cc2c(cc1N)OCCO2 | 42%
